Screening results (PubChem BioAssay)
In the library only some 19% were active in any assay of this set; here they are far more common.
HT1080NT lethal: kills 2HG-producing HT-1080-NT fibrosarcoma cells | HT-1080-NT fibrosarcoma viability, CellTiter-Glo ATP luminescence, 48 h | 360,000 tested, 1.6% active | AID 686970 | Potency, µM (doses to about 46.1 µM), actives largely listed as cytotoxic;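 also: NT is the 2HG producing partner of a matched IDH1 knockdown line; nearly all actives have a fitted effect of over 55% in size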
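750 cells/well, RPMI + 5% FBS; 2 h settle, compound pin-transfer, 48 h at 37 degrees C. CellTiter-Glo 10 min RT, luminescence. Normalized to DMSO and media-only wells.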
TDP1 cell CPT: DT40-hTDP1 cell growth loss with CPT. chicken DT40 Tdp1-/-;hTDP1 cells + 20 nM CPT, ATP luminescence, 48 h. Potency, µM (doses to about 46.2 µM), most hits filed as inhibitors. 420,000 tested, 12% active. AID 686979; also: nearly all actives have a fitted effect of over 55% in size
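Chicken DT40 Tdp1-/- cells complemented with human TDP1, 400 cells/well, exposed to compounds plus 20 nM camptothecin for at least 48 h at 37 C; viability read as ATP content by CellTiter-Glo luminescence.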
IL1B secr inh: blocks inflammasome-driven IL-1 beta release; THP-1 LPS/ATP IL-1B secretion, AlphaLISA, 16 h; active compounds read low; activity change, % at 57.5 µM; 360,000 tested, 4.7% active; in the data active = activity change below about -50%; inconclusive = mostly about -30% to -49%
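THP-1 cells pretreated 1 hr with compounds (up to 57.5 uM final), then stimulated with LPS (250 ng/mL final) plus ATP (1.25 mM final); secreted IL-1B measured by AlphaLISA after 16 hr, decreased signal indicating inhibition.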
HT1080 IDH1KD tx: toxicity to HT-1080 IDH1 knockdown cells (counter line); HT-1080 IDH1 knockdown viability, ATP luminescence, 48 h; Potency, µM (titrated, usually from 46.1 µM), most hits filed as cytotoxic; 360,000 tested, 2% active
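Using the IDH1-knockdown HT-1080 line run in the same batch and compound series as the NT line, viability after 48 h at 37 °C was determined by CellTiter-Glo luminescence and expressed as % activity.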
TDP1 cell noCPT: qHTS for Inhibitors of human tyrosyl-DNA phosphodiesterase 1 (TDP1): qHTS in cells in absence of CPT | Potency, µM (titrated, usually from 46.2 µM), hits mostly inhibitors | AID 686978, 2013 | DT40 Tdp1-/- hTDP1 cells, no CPT, ATP luminescence, 48 h | 420,000 tested, 15% active; also: nearly all actives have a fitted effect of over 55% in size
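Stably hTDP1-transfected Tdp1-null chicken DT40 cells were treated with library compounds minus camptothecin and grown for at least 48 hr at 37 °C, after which cellular ATP was quantified by luminescence.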
Large screens that a line does not name were inactive. Unless noted, calls follow the shape of the dose curve; as a rule, active = well fitted curve in the direction sought with a large enough effect; inconclusive = small, poorly fitted or top-dose-only effect, or another doubt; inactive = no such curve, though single readings can be large; an effect the other way counts as inactive or inconclusive.

Cc1cccc(N2CCN(C(=O)CCCCCn3c(=S)[nH]c4ccc(N5CCOCC5)cc4c3=O)CC2)c1C	TDP1 cell CPT 16µM, TDP1 cell noCPT 6.5µM
CC(C)C(NC(=O)c1ccc(F)cc1)C(=O)OCC(=O)N1CC(=O)Nc2ccccc21 (configuration not stated)	none
Cc1oc2ncn(CC(C)C)c(=O)c2c1C(=O)NC(C)c1ccccc1 (configuration not stated)	TDP1 cell CPT 21µM, TDP1 cell noCPT 21µM (no result: HT1080NT lethal, IL1B secr inh, HT1080 IDH1KD tx)
Cc1noc(/C=C/N(C)C)c1S(=O)(=O)N1CCCC(C(=O)NC2CCCCC2C)C1 (configuration not stated)	TDP1 cell CPT inconclusive, TDP1 cell noCPT 21µM
CC1(C)c2cc(Cl)ccc2-n2c1cc(O)c(-c1ccccc1)c2=O	none
COc1cc(/C=C(\C#N)c2nc3ccccc3[nH]2)ccc1OCc1ccccc1F	TDP1 cell CPT inconclusive (no result: HT1080NT lethal, IL1B secr inh, HT1080 IDH1KD tx)
COc1ccc(NC(C)C(=O)N/N=C/c2ccccc2OCc2cccc(Br)c2)cc1 (configuration not stated)	TDP1 cell CPT inconclusive, IL1B secr inh -64, TDP1 cell noCPT inconclusive
CCOc1cc(CNCCO)cc(Br)c1OCc1ccccc1	HT1080NT lethal 21µM, TDP1 cell CPT 18µM, IL1B secr inh -80, HT1080 IDH1KD tx inconclusive, TDP1 cell noCPT 16µM
CSCCC(NC(=O)/C(=C/c1ccc(F)cc1)NC(C)=O)C(=O)O (configuration not stated)	none
Cc1cccc2cc(CN(Cc3ccco3)C(=O)c3ccco3)c(=O)[nH]c12	none
Cc1ccc(SCCNC(=O)c2ccc(C)c([N+](=O)[O-])c2)cc1	TDP1 cell CPT inconclusive
CCOC(=O)COc1c(/C=N\OC)cc(Cl)cc1OC	none
CCCCCN(C(=O)CCC(=O)OCc1cccc(F)c1)c1c(N)n(CCCC)c(=O)[nH]c1=O	none
O=C(OCc1nc2scc(-c3ccccc3)c2c(=O)[nH]1)c1ccco1	none
O=c1c2cccc3c2c(nn1CN1CCOCC1)-c1ccccc1-3	TDP1 cell CPT inconclusive, HT1080 IDH1KD tx inconclusive, TDP1 cell noCPT 21µM
COc1cccc(C(=O)N2c3ccc(C)cc3C(C)(c3ccccc3)CC2(C)C)c1 (configuration not stated)	TDP1 cell CPT inconclusive, TDP1 cell noCPT 23µM (no result: HT1080NT lethal, IL1B secr inh, HT1080 IDH1KD tx)
COc1ccc(-c2csc(NC(=O)c3cc(C)oc3C)n2)cc1OC	TDP1 cell CPT inconclusive, IL1B secr inh -84, TDP1 cell noCPT 18µM
Cc1ccc2c(c1)C(=O)C(=O)N2Cc1ccc(OC(C)C)cc1	TDP1 cell CPT 0.0073µM, TDP1 cell noCPT 0.058µM (no result: HT1080NT lethal, IL1B secr inh, HT1080 IDH1KD tx)
COc1ccc(S(=O)(=O)NCc2cccs2)cc1	none
O=C(COc1coc(CN2CCc3ccccc32)cc1=O)N1CCCCC1	none
COc1ccc2c(C)c(CC(=O)NCCc3ccccc3)c(=O)oc2c1OC	none (no result: HT1080NT lethal, IL1B secr inh, HT1080 IDH1KD tx)
O=C(CSc1cn(CCNC(=O)c2cccs2)c2ccccc12)NC1CCCCC1	TDP1 cell CPT inconclusive, TDP1 cell noCPT inconclusive
COc1cccc(-n2c(SCC(=O)Nc3ccc4c(c3)OCO4)nc3c([nH]c4ccccc43)c2=O)c1	none (no result: HT1080NT lethal, IL1B secr inh, HT1080 IDH1KD tx)
COc1ccccc1NC(=O)c1c(NC(=O)CCC(=O)O)sc2c1CCCCC2	none
Cc1ccc(C(=O)N(Cc2cc3cccc(C)c3nc2N2CCC(O)CC2)C2CC2)cc1	TDP1 cell noCPT 13µM (no result: HT1080NT lethal, IL1B secr inh, HT1080 IDH1KD tx)
Cc1ccc(Cc2c(-c3cccc(Cl)c3)nc3ccc(C)cn23)cc1	HT1080NT lethal inconclusive, TDP1 cell CPT inconclusive, HT1080 IDH1KD tx inconclusive, TDP1 cell noCPT 16.4µM
COc1ccccc1N1CCN(C(=O)c2cnn(-c3ccc(F)cc3F)c2C2CCNCC2)CC1	TDP1 cell noCPT 18µM (no result: HT1080NT lethal, IL1B secr inh, HT1080 IDH1KD tx)
c1ccc2c(c1)nnn2CNc1nccs1	TDP1 cell CPT 9.2µM
O=C(OCCO)c1ccccc1O	none (no result: HT1080NT lethal, IL1B secr inh, HT1080 IDH1KD tx)
COc1cc2c(cc1NC(=O)c1ccncc1)oc1ccccc12	TDP1 cell CPT inconclusive, HT1080 IDH1KD tx inconclusive, TDP1 cell noCPT 21µM
COc1cc(O)c(C(CCN2CCOCC2)c2ccc(N(C)C)cc2)c(OC)c1 (configuration not stated)	TDP1 cell CPT 14.6µM, TDP1 cell noCPT inconclusive
O=C(c1cccs1)N1C[C@H](n2cc(-c3ccc(F)cc3)nn2)[C@@H](O)C[C@@H]1c1ccc(Cl)cc1	TDP1 cell CPT inconclusive, IL1B secr inh inconclusive, HT1080 IDH1KD tx inconclusive, TDP1 cell noCPT inconclusive
COc1ccc(NS(=O)(=O)c2cc(Br)cc3c2N(C(C)=O)CC3)cc1	HT1080NT lethal 18µM, TDP1 cell CPT 8.2µM, HT1080 IDH1KD tx 12µM, TDP1 cell noCPT 12µM
Cc1ccccc1Nc1c(-c2ccc(N3CCOCC3)cc2)nc2cnccn12	TDP1 cell noCPT inconclusive
CCc1ncc(C(O)c2ccc(Cl)cc2)n1Cc1ccccc1 (configuration not stated)	TDP1 cell CPT 18µM, HT1080 IDH1KD tx inconclusive, TDP1 cell noCPT 12µM
COCCCNC(=O)C[C@@H]1C[C@@]2(C(=O)OC)CCCCC=C2N(CCC2=CCCCC2)C1=O	TDP1 cell CPT inconclusive, TDP1 cell noCPT 16µM
C[C@@H]1CC[C@H](O)/C=C/C(=O)O[C@H](C)CC[C@H](O)/C=C/C(=O)O1	TDP1 cell CPT 5.2µM, TDP1 cell noCPT 5.2µM
COc1ccccc1N1CCN(C(=O)c2c(-c3c(F)cccc3Cl)noc2C)CC1	HT1080NT lethal inconclusive, TDP1 cell CPT 23.1µM, HT1080 IDH1KD tx inconclusive, TDP1 cell noCPT 13µM
CCC1Sc2ccc(S(=O)(=O)Nc3cc(OC)cc(OC)c3)cc2NC1=O (configuration not stated)	HT1080NT lethal inconclusive, TDP1 cell CPT 16µM, TDP1 cell noCPT inconclusive
Cc1cccc(CN2CCN(c3nc4nonc4nc3NC3CC3)CC2=O)c1	none
CC1CCN(S(=O)(=O)N2CCC(C(=O)NCc3ccccc3Cl)CC2)CC1	TDP1 cell CPT inconclusive, TDP1 cell noCPT 13µM (no result: HT1080NT lethal, IL1B secr inh, HT1080 IDH1KD tx)
Brc1ccccc1OCCN1CCCC1	none
CC(=O)c1c(C)[nH]c(C(=O)CSc2nnc(-c3ccccc3)o2)c1C	TDP1 cell CPT 16µM, TDP1 cell noCPT 15µM
Cc1cc(Nc2ccc(Cl)cc2)nc(-c2ccccc2O)n1	HT1080NT lethal inconclusive, TDP1 cell CPT inconclusive, HT1080 IDH1KD tx inconclusive, TDP1 cell noCPT 26µM
